# Assay results: PubChem BioAssay AID720579 (National Center for Advancing Translational Sciences (NCATS), 2013)
# Screen size: about 310,000 compounds; about 1,900 (0.61%) were called active. About 8% were inconclusive and are not listed. This is one part of a sample in which actives are shown more often than they occur. The call rests on the fitted dose curve; tested in A549 cells.
# Assay: qHTS for Stage-Specific Inhibitors of Vaccinia Orthopoxvirus: mCherry Reporter Primary qHTS; further: nearly all actives have a fitted effect of over 35% in size
# Conditions: Vaccinia virus mCherry reporter infection, fluorescence; series mostly up to 36.5 µM; activity change, negative = inhibition: at the top concentration
# On the % scale 0 is the no-effect control and ±100 the full control effect; potency means the concentration at half of the fitted maximal effect.
SMILES,outcome,"activity change, negative = inhibition",Potency
COc1cccc(/C(C)=N/Nc2ncc(Cl)cc2Cl)c1,inactive,,
COc1ccc2[nH]c3c(C)c4cc[n+](C)cc4c(C)c3c2c1,,,11.2 µM (active)
CC(O)(c1cccc(F)c1)c1nc(-c2ccc3c(c2)OCO3)cs1 (centres undefined),,6.58% (inactive),
O=C(Nc1ccccc1)c1ccc2c(c1)OCCCO2,,-14.5% (inactive),
O=C(CCCN1C(=O)C(c2ccccc2)Oc2cccnc21)Nc1ccccc1Br (centres undefined),inactive,,
O=C(NCCOc1ccccc1)c1ccccc1F,,-10.6% (inactive),
CN(C(=N)N)c1ccc(/C=C2\C=Cc3ccccc32)cc1,,-25.5% (inactive),
Cc1nc2ccccc2cc1C(=O)N/N=C/c1ccc([N+](=O)[O-])cc1,,-9.06% (inactive),
CCCNC(=O)C1(C)CCN(Cc2ccc(Cl)c(Cl)c2)C1 (centres undefined),,10.3% (inactive),
O=C(CCCCCNC(=O)c1ccccc1)N/N=C/c1ccccc1,,-8.18% (inactive),
OC[C@@H]1CN(Cc2ccc(F)cc2)C[C@H](n2cnc3c(NC4CCCC4)ncnc32)O1,,-6.71% (inactive),
Nc1ncn(C2OC(CO)C(O)C2O)c(=O)n1 (centres undefined),,,10 µM (active)
O=C(C1CC(=O)N(c2ccc(F)cc2)C1)N1CCN(c2ccccc2)CC1 (centres undefined),,0.265% (inactive),
CCOC(=O)N/N=C/c1cccnc1,,-7.27% (inactive),
Cc1ccc(S(=O)(=O)N(CCc2ccccc2)c2ccc3c(c2)C2CC3CCN2C(=O)OCc2ccccc2)cc1 (centres undefined),,-6.6% (inactive),
CC1=C(C(=O)N2CCOCC2)CC(CC(=O)NCC2CCCCC2)C(=O)N1Cc1ccc(F)cc1 (centres undefined),,-20.7% (inactive),
Cc1cc(Br)cn2c(Cc3ccsc3)c(-c3ccc(C#N)cc3)nc12,inactive,,
COc1ccccc1Cc1c(-c2ccc(Cl)cc2)nc2c3ccccc3ccn12,,-7.18% (inactive),
O=C(CNC(=O)c1cccnc1)N/N=C/c1cccnc1,,-10.6% (inactive),
Cc1ccc(S(=O)(=O)N2CCC(C(=O)Nc3cc(C)ccc3C)CC2)cc1,,-25.2% (inactive),
O=C(COc1cc(Cl)c(Cl)cc1Cl)NCCc1ccccn1,,-7.58% (inactive),
Cc1oc2c(c1C(=O)N1CCOCC1)C(=O)c1ccccc1C2=O,,,11.2 µM (active)
O=C(OCC#CCSc1nnc(-c2ccncc2)o1)c1sc2ccccc2c1Cl,inactive,,
CC1(Oc2ccc(Cl)cc2)CCN(Cc2csc3ccccc23)C1 (centres undefined),,-6.34% (inactive),
Oc1ccc(N=Nc2nccs2)c(O)c1,,,3.98 µM (active)

SMILES,outcome,"activity change, negative = inhibition",Potency
Cc1cccc(-n2c(C)cc(/C=N/NC(N)=S)c2C)c1,inactive,,
OC(CBr)C[n+]1cccc2cc(Br)ccc21 (centres undefined),,-6.11% (inactive),
CCC(CC)C(C(=O)NC1CCCC1)N1CCN(c2cc(C)nc3ccccc23)CC1 (centres undefined),inactive,,
CCN1CCN(c2ccc(/C=C/c3ccnc4ccccc34)cc2)CC1,inactive,,
Cc1ccc(C)c(S(=O)(=O)N2CCN(c3ncnc4sccc34)CC2)c1,,,7.08 µM (active)
N=C1c2ccccc2-c2ccccc21,,-6.02% (inactive),
Cc1cc2ccccn2c1C(C[N+](=O)[O-])c1c(F)cccc1Cl (centres undefined),,,10 µM (active)
CC(C)(C)Nc1nc(-c2ccccn2)nc2ccccc12,,-28.3% (inactive),
CCc1cc2c(N3CCN(c4nnc(CC)s4)CC3)ncnc2s1,,,12.6 µM (active)
O=C(c1ccc(CS(=O)Cc2ccccc2Cl)o1)N1CCN(c2ccccc2)CC1 (centres undefined),,-6.54% (inactive),
CC(=O)c1cccc(-c2cnc3c(NC=O)cc(-c4ccc(N(C)C)cc4)cn23)c1,,-17.7% (inactive),
O=C(CCCO)N/N=C/c1cc(Br)ccc1O,,-8.6% (inactive),
CCCN(CCC)S(=O)(=O)c1cc2c(cc1Br)CCN2C(=O)CC,,-19.1% (inactive),
CC(C)N1CCc2c(sc(NC(=O)Cc3ccccc3)c2C#N)C1,inactive,,
Cc1ccc(C(O)c2ncc(-c3ccccc3F)[nH]2)cc1F (centres undefined),,5.43% (inactive),
CCc1cccc(NC(=O)c2cc(-c3ccccc3)n[nH]2)c1,,-7.89% (inactive),
Cc1ccc(C)c(S(=O)(=O)n2nc(C)c(S(=O)(=O)N3CCC(C)CC3)c2C)c1,,7.85% (inactive),
CN(C(=O)c1cccc(NC(=O)Cc2cccc([N+](=O)[O-])c2)c1)C1CCCCC1,,,10 µM (active)
CCc1ccc2c(c1)NC(=O)C2(C)Cc1ccc(OC(F)(F)F)cc1 (centres undefined),,9.47% (inactive),
COc1cc(C)c(CN2CCN(C(=O)CCC(=O)c3ccc(C)s3)CC2)cc1OC,,-4.2% (inactive),
CC(=O)Nc1ccc(C=CC(=O)c2ccc([N+](=O)[O-])cc2)cc1,inactive,,
COc1ccc(-c2ccc(C(=O)NC(C)C)c3occc23)c(C)c1,,16.1% (inactive),
CCCOc1ccc(F)cc1-c1cc(C(=O)NCc2ccc(F)cc2)[nH]n1,,-8.69% (inactive),
CC(=O)Nc1cccc(-c2cc(NC(C)=O)c3ncc(-c4ccccc4)n3c2)c1,,12% (inactive),
OCCN1CCN(c2ncnc3c2ncn3[C@H]2CN(Cc3ccco3)C[C@@H](CO)O2)CC1,inactive,,

SMILES,outcome,"activity change, negative = inhibition",Potency
CN(N=O)c1ccc(C=C2c3ccccc3-c3ccccc32)cc1,,-18.4% (inactive),
CC1Cc2ccccc2N1S(=O)(=O)c1ccc(Cl)nc1 (centres undefined),,,15.8 µM (active)
CC1(C)CCSC(/C=C/c2ccccc2)=N1,,,11.2 µM (active)
O=C(NC1=CC(=O)c2ccccc2C1=O)c1ccccc1,,,7.94 µM (active)
O=C(CO/N=C/c1ccccc1O)NNC(=O)c1ccccc1Cl,,-20.3% (inactive),
Cc1c(CCO)sc[n+]1CC(=O)c1ccc2ccccc2c1,,39.9% (inactive),
COc1ccc(C2OC(CCc3ccccc3)Cc3[nH]c(=S)[nH]c(=O)c32)cc1 (centres undefined),inactive,,
COc1ccc(CNC(=O)C[C@H]2C[C@H](C(=O)N3CCOCC3)[C@@]3(CCC4CCCC4)c4[nH]c5ccc(Cl)cc5c4CCN3C2=O)cc1OC,,-27.5% (inactive),
Cc1ccc(CNC(=O)CSC2=Nc3ccccc3C3=NC(C)C(=O)N23)cc1 (centres undefined),,-17.4% (inactive),
Cc1ccc(-c2ccnc(-n3ncc(C(=O)N(C)Cc4cccc5ncccc45)c3C3CC3)n2)o1,,-4.61% (inactive),
CCOC(=O)[C@]12CCC=C1N(CCC1=CCCCC1)C(=O)[C@H](CC(=O)NCc1ccc(C)o1)C2,inactive,,
COc1ccc(/C=C/C(=O)c2ccc(NS(=O)(=O)c3ccc(C)cc3)cc2)cc1O,,,12.6 µM (active)
COC1CC(OC2CC[C@@]3(C=O)C4CC[C@]5(C)C(C6=CC(=O)OC6)CC[C@@]5(O)C4CC[C@]3(O)C2)OC(C)C1O (some centres undefined),,,2.51 µM (active)
O=C(Nc1ccc(NC(=O)c2ccccc2F)cc1)c1ccccc1F,,-15% (inactive),
CN(C)c1ccc(/C=C/C(=O)c2ccc(O)cc2)cc1[N+](=O)[O-],,,15.8 µM (active)
CCCC[C@@H]1CN=C(N)N1CCc1cccc(F)c1,inactive,,
CC(C)C[C@@H](COCc1ccc(Cl)cc1)N1CCN(C(=O)c2ccc(Cl)cc2Cl)CCC1=O,,1.65% (inactive),
COc1ccccc1/C=N\Nc1cc(C)nc(-n2nc(C)cc2C)n1,,,5.62 µM (active)
CN(O)C(=S)c1ccccc1,,,14.1 µM (active)
O=C(CCCN1C(=O)/C(=C/c2cccs2)SC1=S)Nc1ccc(O)cc1,,,10 µM (active)
COc1ccccc1Cc1c(-c2ccc(Cl)cc2)nc2ccc(Cl)cn12,,-16.7% (inactive),
CCOC(=O)C1CCCN(C(=O)c2cc(-c3cccs3)oc2C)CC1 (centres undefined),,49% (inactive),
CN1OC[C@@H]2CN(C(=O)c3ccc(-c4ccccc4)cc3)[C@H](c3ccc(-c4cccc(F)c4)cc3)C[C@@H]21,,-2.21% (inactive),
CN(C)CCNC(=O)c1ccc(-c2cn3c(-c4ccc(Oc5ccccc5)cc4)cnc3cn2)cc1,,-5.42% (inactive),
OCC(O)C(O)C(O)C(O)C=Nc1ccc(/C=C/c2ccnc3ccccc23)cc1 (centres undefined),,12.1% (inactive),

SMILES,outcome,"activity change, negative = inhibition",Potency
O=[N+]([O-])c1ccc(/C=C/c2ccc3cccnc3c2)cc1,,36.9% (inactive),
COc1ccc(Cl)cc1NC(=O)CN(C)C(=O)c1cn(-c2ccccc2)nc1-c1cccs1,,-28.8% (inactive),
CC1(C)OC(=O)C2=C(C[C@@H](C3CCCCC3)O[C@@H]2c2ccc(Cl)cc2)O1,inactive,,
CCOCCC(=O)Nc1ccc2c(c1)c(=O)n(C)n2-c1ccc2ccccc2c1,inactive,,
Cc1ccc(Nc2nc(CSc3nnc(-c4ccncc4)n3-c3ccccc3C)cs2)cc1,,,10 µM (active)
Fc1ccc(/C=N/Nc2nc(-c3cccnc3)nc3ccccc23)cc1,inactive [at 7.34 µM],,
NC(=S)N/N=C/c1coc2cc(Cl)ccc2c1=O,inactive,,
O=C(CSC1=Nc2ccccc2C2=NC(c3ccccc3)C(=O)N12)NCC1CCCO1 (centres undefined),,-12.9% (inactive),
CN(Cc1cccc2ncccc12)C(=O)c1cnn(-c2nccc(-c3ccccc3F)n2)c1C1CC1,,,5.62 µM (active)
CCCCCCCCN1C(=O)[C@H](CC(=O)NCC23CC4CC(CC(C4)C2)C3)C[C@@]2(C(=O)OC)CCCCC=C12,,8.61% (inactive),
CCN(CC)c1ccc(/C=C/c2c(C)cnc3ccc(C)cc23)cc1,,-7.34% (inactive),
CC(=O)NCCNC(=O)c1cc(-c2cccc3ccccc23)nc2ccccc12,,-12.7% (inactive),
OC[C@@H]1CN(Cc2cccs2)C[C@H](n2cnc3c(NC4CCCC4)ncnc32)O1,,7.65% (inactive),
FC(F)(F)c1cccc(N/N=C/c2ccccc2)c1,,-17.6% (inactive),
CCc1nc2c(OCc3ccc(C(F)(F)F)cc3)cccn2c1N(C)C(=O)CC(C)C,,-0.664% (inactive),
CN1CCN(c2ccc3c(c2)OC[C@H](Cc2ccccc2)NS3(=O)=O)CC1,,32.8% (inactive),
Cc1cccc(C(=O)C(O)(c2ccccc2)C2CCCCC2=O)c1 (centres undefined),,-0.222% (inactive),
CCOC(=O)c1cc2cc(OC)ccc2n1C1CCN(C)CC1,,-10.5% (inactive),
Cc1nc2c(OCc3ccc(Cl)cc3)cccn2c1N(C)Cc1cccs1,,13.2% (inactive),
O=C(CSc1nnc(CNC(=O)c2ccc(F)cc2)o1)Nc1ccc2c(c1)OCO2,,-8.65% (inactive),
Cc1ccc(-c2nnc(SCc3ccccc3C)o2)cc1,,2.67% (inactive),
CC(C)Sc1nc(N)nc2c1ncn2C1OC(CO)C(O)C1O (centres undefined),,-9.34% (inactive),
CCCNC(=O)C1(C)CCCN(C(=O)c2oc3ccccc3c2C)C1 (centres undefined),inactive,,
Cc1ccsc1C(=O)N/N=C/c1ccc([N+](=O)[O-])cc1,,-19.9% (inactive),
